Source: PubChem BioAssay (several laboratories)
An excerpt weighted towards active compounds, which were near 3.4% of everything screened.
EBV LMP1 NFkB – reduces LMP1-driven NF-kappaB luciferase signal; LMP1-induced NF-kappaB luciferase reporter cells, luminescence; inhibition, % at 12.5 µM; actives 0.69% (n = 350,000); in the data active = inhibition above about 41%;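 also: 0% = neutral control wells and 100% = reference inhibitor control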
Shn3 3UTR inh – inhibitors of Schnurri-3 3'UTR reporter in osteoblasts. Clone20 osteoblast Shn3 3'UTR firefly luciferase, 24 h. inhibition, % at 12.5 µM. actives 0.52% (n = 360,000);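 active = mean inhibition of at least 75% with every replicate also reaching 75%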;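 also: 0% = median of neutral control wells and 100% = pilot-screen positive control compound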
MITF TRPM1 inh – reduces MITF-dependent TRPM1 promoter luciferase signal; SK-MEL-5 TRPM1 promoter luciferase, 24 h; inhibition, % at 12.5 µM; actives 0.83% (n = 330,000);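 active = mean inhibition across replicates of 60% or more, whatever share of single replicates reaches that level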
TROY NFkB inh – inhibitors of TROY-dependent NF-kB signaling | inhibition, % at 10 µM | Q293 LMP1-TROYcd NF-kB luciferase reporter, 4 h | actives 0.98% (n = 360,000);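 active = compounds whose plate-normalised and pattern-corrected inhibition of the luciferase reporter signal at the single screening dose is 50% or more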
HIF-2a inh – HIF-2a inhibition. inhibition, % at 18.8 µM. 786-0 RCC cells HIF-2a reporter, luciferase luminescence, overnight. AID 624352. actives 0.72% (n = 360,000);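 active = inhibition of the luminescence signal of 40% or more relative to plate controls, in a single-dose primary screen at 18.75 µM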
TWEAK Fn14 block – TWEAK-Fn14 signaling inhibition | TWEAK-stimulated Fn14 reporter cells, luciferase luminescence, 8 h | inhibition, % at 10 µM | actives 2% (n = 360,000) | AID 1159606; in the data active = inhibition above about 50%
Numbers without * were called inactive; u = inconclusive; x = not tested or not shown.

SMILES	EBV LMP1 NFkB	Shn3 3UTR inh	MITF TRPM1 inh	TROY NFkB inh	HIF-2a inh	TWEAK Fn14 block
CC(CCc1ccccc1)NC(=O)c1ccc(C(=O)NC(C)CCc2ccccc2)cc1 (stereo not drawn)	6	53	74*	15	5	31
CC(=O)Nc1cc(-c2ccc(C(=O)N3CCOCC3)cc2)cn2c(-c3ccc(C(C)=O)cc3)cnc12	x	13	x	11	28	8
N#CCC(=O)NNC(=S)Nc1ccccc1C(F)(F)F	12	29	21	16	15	65*
CCN1C(c2ccccc2)C(C)C(=O)C(C)C1c1ccccc1 (stereo not drawn)	8	3	7	x	16	83*
O=C(NCCCO)c1cc2ccccc2[nH]1	-4	-8	7	-9	2	11
COc1ccc(Cc2nnc(SCC(=O)Nc3ccccc3)[nH]c2=O)cc1	-1	-5	-14	-8	-3	1
O=C(Cn1cc(C(F)(F)F)cc(Cl)c1=O)NCCc1ccccc1	-10	96*	-4	6	16	13
Nc1c(S(=O)(=O)c2cccs2)c2nc3ccccc3nc2n1Cc1cccs1	-30	7	5	70*	36	25
Cc1ccc(-c2cnc3cc(C)nn3c2)cc1	32	-17	2	18	-86	74*
Cn1c(C(=O)N2CCN(c3ccc(Cl)cc3)CC2)cc2c(=O)[nH]c3ccccc3c21	27	17	9	5	9	2
COc1ccc(-n2c(C)cc(C3=NNC(=NC4CC4)SC3)c2C)cc1	-3	37	-27	-8	-114	-4
Cc1cccc(OCC(=O)NCCNC(=O)c2ccco2)c1	-13	9	19	-14	1	25
CC(=O)NC(c1ccc(F)c(F)c1)c1nc(-c2cccc(F)c2)cs1 (stereo not drawn)	x	6	x	-22	-28	-14
CC[C@]12c3[nH]c4cc(-c5ccco5)ccc4c3CCN1C(=O)[C@@H](CC(=O)NCCCn1ccnc1)C[C@@H]2C(=O)N1CCN(C(=O)C2CC2)CC1	-7	-22	5	3	5	12
O=C(CNC(=O)OCc1ccccc1)NCC(=O)NC(Cc1c[nH]c2ccccc12)C(=O)O (stereo not drawn)	x	11	x	51*	17	-1
CCOC(=O)CNC(=O)CSc1ccc(-c2nc3ccccc3[nH]2)cn1	-8	12	-14	0	9	14
O=C(CC(Nc1ccccc1)C(=O)O)c1ccccc1 (stereo not drawn)	-49	-108	-104	-25	-222	6
NC(=O)CC(NC(=O)c1ccc(Br)cc1)c1ccc(N2CCC(Cc3ccccc3)CC2)c([N+](=O)[O-])c1 (stereo not drawn)	9	62	4	-3	9	18
O=C(/C=C/c1ccc(NC(=O)c2ccccc2-c2ccccc2C(=O)O)cc1)c1ccccc1	1	-8	-4	-21	7	59*
O=C(CN1C(=O)NC2(CCCCC2)C1=O)Nc1cccc(S(=O)(=O)N2CCCC2)c1	6	-9	2	9	2	4
CC1(C)c2cc(Cl)ccc2-n2c1cc(O)c(-c1ccccc1)c2=O	-4	x	-2	-3	13	-10
Cc1ccc(C(=O)Nc2ccc3c(c2)CCC3)cc1	4	14	23	39	18	71*
COc1cccc(C(=O)Nc2nc3ccccc3[nH]2)c1	u	-1	26	33	3	87*
CCCCCOc1ccc(C(O)C(CN2CCOCC2)c2ccccc2)cc1 (stereo not drawn)	13	11	23	3	10	-1
CCOc1ccc2nc(N3CCC(C(=O)N4CCN(c5ccccn5)CC4)CC3)sc2c1	18	23	-1	25	-71	51*
SMILES	EBV LMP1 NFkB	Shn3 3UTR inh	MITF TRPM1 inh	TROY NFkB inh	HIF-2a inh	TWEAK Fn14 block
CC(C)(C)N=C1NN=C(c2cc3ccccc3o2)CS1	-29	-36	-26	70*	-184	63*
O=C(/C=C/Nc1ccc(F)cc1F)c1ccco1	15	-39	-2	-13	-73	73*
Cc1ccc(S(=O)(=O)N2[C@@H](c3ccccc3)C(C(=O)O)=CC[C@H]2c2ccc(Cl)c(Cl)c2)cc1	-8	-28	3	32	23	33
COc1cc(NC(=O)Cn2nc(C(F)(F)F)c3c2CCCC3)cc(OC)c1OC	8	31	13	x	8	66*
Cc1ccc(-c2nnc(-c3ccccc3Br)o2)cc1	-11	-138	-15	7	-120	57*
COc1cc(C=O)ccc1OCCCOc1ccccc1C(=O)O	-25	-73	24	84*	-93	102*
O=C(CSc1nnc2nnc3ccccc3n12)N1CCOCC1	19	-1	59	68*	-7	64*
C[C@@H]1CN([C@@H](C)CO)C(=O)CCCn2nncc2CO[C@@H]1CN(C)S(=O)(=O)c1cccc(C#N)c1	-1	0	x	-5	4	-1
Cc1nc2ccccc2c2oc(C(=O)NCC3COc4ccccc4O3)cc12 (stereo not drawn)	0	58	x	73*	-8	93*
Cn1c(C(=O)Nc2ccc3c(c2)OCCO3)cc2c(=O)n(C)c3ccccc3c21	-41	-12	-7	22	-46	65*
O=C(OCCOc1ccc(Cl)cc1)c1cc(S(=O)(=O)N2CCCCC2)ccc1N1CCOCC1	4	90*	21	8	15	42
CC(=O)N(C(C)=O)c1ncnc2c1c(-c1ccc(Cl)cc1)nn2C(C)(C)C	15	19	7	28	39	40
COCOCCn1cc(CN2CCS(=O)(=O)N(Cc3ccc(-c4ccc(Cl)cc4)cc3)C(C(C)C)C2=O)nn1 (stereo not drawn)	2	46	x	9	1	8
CCCCCCOC(=O)CC1CC(C(C)=O)C1(C)C (stereo not drawn)	-5	-3	-9	22	-24	47
CCCCn1c(NS(=O)(=O)c2ccccc2)c(S(=O)(=O)c2ccc(C)cc2)c2nc3ccccc3nc21	7	8	11	70*	11	32
COc1cc(Br)c(CC(=O)NC2CC2)cc1OC	4	5	15	15	12	7
O=C(/C=C\Nc1ccc2c(c1)OCO2)c1ccccn1	72*	61	75*	75*	71*	104*
CC(C)(C)C1CCNC(=O)CC1 (stereo not drawn)	2	-6	x	6	5	-5
O=C(O)c1ccc(N2C(=O)CSC2=S)cc1	-10	-17	12	37	32	68*
CCCCCCCC(=O)N/N=C(\C)c1ccc(O)cc1O	1	49	1	-9	25	-14
O=S(=O)(Nc1ccc(O)c2ccccc12)c1cccs1	-1	24	58	28	13	82*
COc1ccc(/C=C2/CCCC(CN(C)C)C2=O)cc1 (stereo not drawn)	-34	1	68*	-1	14	-19
CC(=O)C[C@@H](O)CC(=O)[C@@H]1OC(=O)[C@@H](C)C/C=C\Cc2ccccc21	-4	-3	3	-11	4	15
COC(=O)c1c(-c2cccs2)csc1NC(=O)CN1CCOCC1	-33	-17	-22	67*	-113	21
Cc1ccc(-n2nnc(-c3cnc4ccccc4c3)n2)cc1	7	-34	7	18	-115	63*
COc1ccc(S(=O)(=O)N(C)C[C@H]2Oc3ccc(NC(=O)Nc4ccc(C(F)(F)F)cc4)cc3C(=O)N([C@H](C)CO)C[C@@H]2C)cc1	-5	57	54	30	-27	58*
Cn1c(=O)c2c(ncn2CCC(=O)N/N=C/c2cccnc2)n(C)c1=O	2	-2	4	0	16	84*
O=C(NCc1ccc(Cl)cc1)c1ccc(CNc2c(N3CCCC3)c(=O)c2=O)cc1	-1	12	1	7	51*	-21
